Compound activity deposited in PubChem by NMMLSC.
In the library only some 2.9% were active in any assay of this set; here they are far more common.
B2AR ag: human beta-2 adrenergic receptor agonism by FAP. Am2.2-beta2AR cells, FAP receptor internalization, flow cytometry. P07550. actives 0.43% (n = 340,000). response, % (concentration not given with the values). AID 504454;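 active = response above a set limit, near 3 SD of response in nonfluorescent compounds, cut at about 42% in these data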
GRK2 inh: blocks RNA aptamer binding to human GRK2. bead flow cytometry, FAM-aptamer displacement from GRK2. actives 0.59% (n = 330,000). inhibition of aptamer binding, % at 10 µM. P25098;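 active = inhibition of aptamer binding above 40%, roughly 3 SD of noise, on plates passing a quality check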;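 also: median bead fluorescence of bound FAM aptamer so fluorescent compounds give negative values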
Target sequence (P25098 whole entry, looked up): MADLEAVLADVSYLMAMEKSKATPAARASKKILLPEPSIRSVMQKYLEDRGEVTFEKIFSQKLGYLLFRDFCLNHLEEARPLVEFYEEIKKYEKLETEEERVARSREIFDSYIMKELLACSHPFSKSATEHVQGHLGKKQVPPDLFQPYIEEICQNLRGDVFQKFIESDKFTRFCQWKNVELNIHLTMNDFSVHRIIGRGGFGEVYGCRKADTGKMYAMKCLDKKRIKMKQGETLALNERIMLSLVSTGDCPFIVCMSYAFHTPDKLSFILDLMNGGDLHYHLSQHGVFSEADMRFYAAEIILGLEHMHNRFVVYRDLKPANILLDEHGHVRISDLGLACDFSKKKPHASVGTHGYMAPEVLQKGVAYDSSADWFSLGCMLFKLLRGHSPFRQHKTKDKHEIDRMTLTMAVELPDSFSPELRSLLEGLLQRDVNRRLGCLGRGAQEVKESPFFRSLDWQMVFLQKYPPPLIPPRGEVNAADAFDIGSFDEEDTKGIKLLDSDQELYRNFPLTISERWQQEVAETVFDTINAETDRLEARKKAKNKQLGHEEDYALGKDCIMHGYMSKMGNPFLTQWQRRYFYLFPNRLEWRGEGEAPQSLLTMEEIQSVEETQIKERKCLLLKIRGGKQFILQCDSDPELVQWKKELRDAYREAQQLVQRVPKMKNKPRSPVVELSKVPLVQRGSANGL
MEKK3 PB1 HTS: modulators (inhibitors or enhancers) of MEK5 binding to human MEKK3 PB1 domain; Q99759; bead-based flow cytometry, Alexa488-MEK5 binding to MEKK3; actives lie on both sides; 0 = blocked by unlabeled MEK5, 100 = vehicle; binding response (% of control), % at 10 µM; actives 1.4% (n = 290,000);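 active = binding response more than 3 SD above or below the average of its plate-row segment, actives on both sides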;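 also: Alexa488 bead fluorescence after subtracting the streptavidin-only scavenger bead signal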
MEKK2wt PB1 HTS: raises or lowers MEK5 binding to wildtype human MEKK2 PB1 domain; bead flow cytometry, Alexa488-MEK5 binding to MEKK2 WT; actives lie on both sides; actives 1.1% (n = 290,000); AID 1531; binding response (% of control), % at 10 µM; in the data active = binding response below about 67% or above about 130%
MEKK2mut PB1 HTS: signal of MEK5 binding to mutant human MEKK2 PB1 domain; bead flow cytometry, Alexa488-MEK5 binding to MEKK2 mutant; percent response, % at 10 µM; actives 0.35% (n = 290,000); in the data active = percent response above about 24%, passing the limit was not always enough
GRK2 CP1: human GRK2 inhibition confirmation, cherry pick 1; shares compounds with GRK2 inh; bead-bound GRK2, FAM-aptamer displacement, flow cytometry; aptamer displacement, % at 10 µM; actives 4% (n = 2,000);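 active = aptamer displacement above 40%, near three times the noise of non-fluorescent compounds, on plates passing quality checks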;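 also: negative values mostly reflect intrinsic compound fluorescence rather than true enhancement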
Aptamer quench SP: quenches fluorescent RNA aptamer, GRK2 hit artifact; shares compounds with GRK2 inh; Carboxyfluorescein RNA aptamer on beads, flow cytometry quenching; hits give low values; fluorescence response (% of DMSO), % at 10 µM; 2,000 tested, under 10 active;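 active = compounds that quench the bead-bound fluorescent RNA probe, cutting fluorescence to under half of the solvent control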;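 also: counterscreen run without GRK2 so only probe quenching by compound is measured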
GRK2 CP2: confirmation of human GRK2 inhibitors binding RNA aptamer site; shares compounds with GRK2 inh; bead-bound GRK2, FAM-aptamer displacement, flow cytometry; inhibition of aptamer binding, % at 10 µM; 360 tested, under 10 active; AID 504782;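 active = inhibition of aptamer binding above 40%, about triple the noise seen with nonglowing compounds, on plates passing quality control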;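 also: negative values mostly come from compounds that fluoresce themselves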
FAM quench CP2: counter-screen for GRK2 binding hits: quenchers of fluorescent RNA aptamer; 360 tested, under 10 active; fluorescence response vs DMSO, % at 10 µM; AID 588494; shares compounds with GRK2 inh; carboxyfluorescein RNA aptamer beads, flow cytometry quenching; hits give low values;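 active = response vs DMSO under 50%, meaning signal dropped by over half, treated as fluorescence quencher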;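 also: labelled aptamer on streptavidin beads without GRK2 as a quench counter-screen; 100% = bead fluorescence of DMSO wells and lower means quenching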
* marks the source's active call; other numbers are inactive results; x = no result given.

SMILES	B2AR ag	GRK2 inh	MEKK3 PB1 HTS	MEKK2wt PB1 HTS	MEKK2mut PB1 HTS	GRK2 CP1	Aptamer quench SP	others
OCCNCc1c(OCc2ccc(Cl)cc2)ccc2ccccc12	26.1	0.0	103.0	132.0	18.0	x	x
COc1ccc(S(=O)(=O)CCC(=O)Nc2cc(C)ccc2OC)cc1	1.2	0.0	101.0	98.0	0.0	x	x	GRK2 CP2=-28.5;FAM quench CP2=104.0
Cc1ccc(C(C(=O)NC2CCCC2)N(Cc2ccccc2)C(=O)c2csnn2)o1 (configuration not stated)	1.3	2.0	100.0	103.0	0.0	x	x
Cn1nnnc1SCC(=O)NC1CCCC1	-2.4	1.0	95.0	93.0	-5.0	x	x
CCn1c(=O)c2cc(C(=O)NCCC(C)C)sc2c2ccccc21	15.3	51.0*	102.0	101.0	0.0	x	95.3
CC(=O)NCCN1C(=O)S/C(=C\c2cccs2)C1=O	-2.4	79.0*	100.0	98.0	0.0	-1.9	101.3
CCOC(=O)CNC(=O)c1sc(NC(=O)c2ccccc2F)nc1C	-4.6	59.0*	98.0	101.0	3.0	0.9	113.2
CC(=O)C1=NN(c2ccccc2)C2(S1)S/C(=C\c1ccccc1)C(=O)N2c1ccccc1 (configuration not stated)	4.2	4.0	103.0	101.0	3.0	x	x
COc1ccc(/C=C2\CCn3c2nc2cc(C(=O)O)ccc2c3=O)cc1	-7.2	41.0*	101.0	102.0	4.0	x	x	GRK2 CP2=0.2;FAM quench CP2=99.0
Cc1ccc(NC(=O)COC(=O)c2ccccc2-c2nc3ccccc3s2)c(C)c1	0.8	0.0	108.0	107.0	-1.0	x	x
O=C(Cc1ccc(Br)cc1)Nc1ccccc1Cl	-12.6	0.0	94.0	91.0	-1.0	x	x
NC(=O)C(=O)N/N=C/c1cccc(C(F)(F)F)c1	7.9	61.0*	93.0	93.0	-4.0	-0.3	101.1
O=C(Cc1ccc(Cl)cc1)NNC(=O)C1CC=CCC1C(=O)O (configuration not stated)	-2.3	1.0	107.0	105.0	5.0	x	x
COc1ccc(NC2CCCN(C(=O)c3cccc(C)n3)C2)cc1OC (configuration not stated)	-0.9	4.0	101.0	99.0	0.0	x	x
COc1cccc(C(=O)NC(=S)Nc2ccc(N3CCCC3)cc2)c1	4.8	0.0	88.0	91.0	-16.0	x	x
COc1ccc(COC(=O)CCc2c[nH]c3ccccc23)cc1F	0.9	0.0	104.0	106.0	3.0	x	x
Cc1cc(-c2ccc(Cl)cc2)n2nc(C)cc2n1	-0.4	45.0*	105.0	104.0	4.0	-4.8	102.3
COc1ccc(NC(=O)NCc2cccnc2)cc1	-3.0	0.0	103.0	107.0	8.0	x	x
CC(C)n1nc(C(=O)NNC(=O)c2ccc(OC(F)F)cc2)c2ccccc2c1=O	-4.1	6.0	x	x	x	x	x
O=C(NN1CCOCC1)c1ccc(Br)s1	0.0	69.0*	104.0	103.0	1.0	0.3	101.7
NNC(=O)c1ccccc1-n1cccc1	3.9	5.0	98.0	92.0	-8.0	x	x	GRK2 CP2=9.9;FAM quench CP2=99.0
CC(C)N(C(=O)[C@H]1C[C@H](CC(=O)NCC23CC4CC(CC(C4)C2)C3)C(=O)N2CCc3c([nH]c4cc(CCC(=O)N(C)C)ccc34)[C@]12C)C(C)C	-3.7	0.0	x	x	x	x	x
C(=N\Nc1nc2ccccc2[nH]1)/c1ccncc1	-14.4	0.0	109.0	98.0	-1.0	x	x
CCOc1ncccc1C(=O)N=c1sccn1C	-4.6	0.0	102.0	103.0	-1.0	x	x
COCCNC(=O)c1c(N)n(-c2ccccc2)c2nc3ccccc3nc12	-12.8	35.0	101.0	102.0	-2.0	0.3	103.1
SMILES	B2AR ag	GRK2 inh	MEKK3 PB1 HTS	MEKK2wt PB1 HTS	MEKK2mut PB1 HTS	GRK2 CP1	Aptamer quench SP	others
O=C(NCc1ccc2c(c1)OCO2)c1ccc(CSCc2ccc(Cl)cc2)o1	-6.5	51.0*	99.0	104.0	0.0	x	x	GRK2 CP2=-21.9;FAM quench CP2=105.0
CC(=O)c1cccc(NC(=O)CSCc2ccccc2)c1	2.5	43.0*	100.0	99.0	-3.0	-1.6	98.7
COc1ccccc1-c1cc(C(F)(F)F)nc(S(=O)(=O)CCCC(=O)NCc2ccc(F)cc2)n1	36.6	48.0*	90.0	83.0	-14.0	-0.4	98.3	GRK2 CP2=-1.6;FAM quench CP2=101.0
Cc1noc(C)c1S(=O)(=O)N(C)C[C@H]1Oc2c(NS(=O)(=O)c3cn(C)cn3)cccc2C(=O)N([C@H](C)CO)C[C@@H]1C	-1.4	2.0	x	x	x	x	x
CCOc1cc(CNCCO)cc(Br)c1OCc1ccc(Cl)cc1	35.7	0.0	x	x	x	x	x
Cc1ccccc1-c1nnc(SCC(=O)N(C)c2c(N)n(Cc3ccccc3)c(=O)[nH]c2=O)n1C	-2.5	2.0	x	x	x	x	x
COc1ccc(CCC(=O)N/N=C/c2ccc3c(c2)OCO3)cc1	1.6	1.0	x	x	x	x	x
CCc1ccc(NC(=O)N(C2CCC(C)CC2)C2CCN(C(C)=O)CC2)cc1 (configuration not stated)	11.8	57.0*	103.0	98.0	2.0	3.2	92.6
CC(C)NC(=O)Cc1ccc(Br)cc1	-11.9	0.0	111.0	110.0	3.0	x	x
O=C(NC(NC1CCS(=O)(=O)C1)C(Cl)(Cl)Cl)c1cccc(Cl)c1 (configuration not stated)	4.0	51.0*	104.0	102.0	2.0	-1.4	95.3
Cc1onc(-c2ccccc2Cl)c1C(=O)OCC(=O)N1CCN(c2ccccc2)CC1	1.2	0.0	x	x	x	x	x
Cc1ccc(NC(=O)CCn2c(=O)[nH]c3ccsc3c2=O)cc1	-17.1	0.0	121.0	105.0	-1.0	x	x
COc1ccc2c(c1)CCc1c(C(=O)NCCCn3ccnc3)noc1-2	-6.0	51.0*	99.0	103.0	5.0	-6.3	98.1
COc1cccc(Cn2c(=S)[nH]c3ccc(N4CCOCC4)cc3c2=O)c1	3.1	43.0*	103.0	94.0	0.0	-1.1	103.0
CC(C)N(CCn1c(SCC(=O)Nc2cccnc2Cl)nc2ccccc2c1=O)C(C)C	-27.5	42.0*	x	x	x	x	x	GRK2 CP2=-8.5;FAM quench CP2=99.0
